Rev-erbA mod – modulates human Rev-erb alpha binding to DNA. P20393. Rev-erbα–FITC-DNA binding, fluorescence polarization, 90 min. activity, % at 10 µM. 370,000 compounds, 0.79% hits;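 active means activity above about 14%, limit read from the data; passing the limit was not always enough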;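 further: 0% = DMSO wells with 35 nM protein and 100% = DMSO wells with 750 nM protein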
PKA-R1A act – activates the PKA-R1A holoenzyme complex; PKA-R1A dissociation, Cy5-IP20 fluorescence polarization; scaled: DMSO 0%, 113 µM cGMP 100%; activation, % at 11.4 µM; 340,000 compounds, 0.083% hits;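 active means percent activation above the mean of all tested compounds plus 3 SD, cut at about 19% in these data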;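 further: higher means more PKAc released from R1A so a rise in polarization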
PKA-R2B act – PKA-R2B complex activation | 340,000 compounds, 0.079% hits | activation, % at 11.4 µM | P22694+P31323 | PKA-R2B holoenzyme dissociation, Cy5-IP20 fluorescence polarization; R2B truncated from residue 108, S112A mutant; 0% DMSO only, 100% 113 µM cGMP;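 active means activation above a cutoff set at the mean over all compounds plus 3 SD, cut at about 18% in these data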;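 further: higher means more holoenzyme dissociation and a rise in polarization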
Target sequence (P31323 whole entry, looked up, other chains not shown, the tested form may be a part): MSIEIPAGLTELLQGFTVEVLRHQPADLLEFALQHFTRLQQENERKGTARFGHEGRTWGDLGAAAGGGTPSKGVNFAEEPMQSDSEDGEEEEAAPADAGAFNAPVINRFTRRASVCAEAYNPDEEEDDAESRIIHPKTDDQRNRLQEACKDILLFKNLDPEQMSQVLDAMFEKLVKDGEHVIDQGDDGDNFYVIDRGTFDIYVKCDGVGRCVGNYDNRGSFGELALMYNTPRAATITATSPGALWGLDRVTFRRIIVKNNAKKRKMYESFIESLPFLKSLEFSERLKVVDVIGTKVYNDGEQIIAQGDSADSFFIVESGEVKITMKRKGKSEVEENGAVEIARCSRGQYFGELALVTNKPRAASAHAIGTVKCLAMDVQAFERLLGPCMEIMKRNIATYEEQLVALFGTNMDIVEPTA
PG9 Ab binder – binds the HIV-1 gp120 antibody PG9 | TR-FRET gp120-PG9 antibody binding | inhibition, % at 6.7 µM | 360,000 compounds, 0.43% hits; in the data active means inhibition above about 8.5%
PG9 binder conf – PG9 antibody binding, confirmed; shares compounds with PG9 Ab binder; TR-FRET PG9 antibody binding, biochemical; 1,500 compounds, 90% hits; inhibition, % at 6.7 µM; in the data active means inhibition above about 9%
PGV04 Ab binding – counter-screen for PG9 binders: binding control antibody PGV04 | shares compounds with PG9 Ab binder | TR-FRET PGV04 antibody-gp120 binding, biochemical | 1,500 compounds, 95% hits | AID 651604 | inhibition, % at 6.7 µM; in the data active means inhibition above about 9.5%
PG9 binder DR – PG9 antibody binding, dose response; shares compounds with PG9 Ab binder; TR-FRET PG9 antibody-gp120 binding inhibition; 95 tested, under 10 active; AID 651848; IC50, µM; in the data active means IC50 below about 10 µM
PGV04 binding DR – PGV04 binding, dose response counter-screen. shares compounds with PG9 Ab binder. TR-FRET binding to control antibody PGV04. IC50, µM. 95 compounds, 20% hits
PG126 binding DR – PG126 binding, dose response counter-screen | shares compounds with PG9 Ab binder | TR-FRET binding to antibody PG126, counterscreen | IC50, µM | 95 compounds, 20% hits | AID 651939
Rev-erbA confirm – Rev-erb alpha (human) modulation, hit confirmation. shares compounds with Rev-erbA mod. Rev-erb alpha FITC-DNA binding, fluorescence polarization, 90 min. activation, % at 25 µM. 3,000 compounds, 61% hits;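 active means activation at or above a set limit, or at least 3 SD above the negative control mean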;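 further: 0% = 35 nM protein with DMSO and 100% = 750 nM protein high control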
RORg DNA counter – RORgamma DNA-binding activity, dose-response counter-screen; purified RORgamma protein-FITC-DNA binding, fluorescence polarization; shares compounds with Rev-erbA mod; AID 1259320; IC50, µM; 910 compounds, 8% hits;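 active means Compounds whose fitted half-maximal concentration for disrupting protein-DNA binding is below 10 micromolar; the record names Rev-erb in its text, so the target is in doubt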
Active calls of the source: *; i = inactive; nt = no result given. Compounds with a hit are over-represented: about 1.2% of the library has one in this group of screens. Unless noted, no stated cut-off is given here; in the data, active means IC50 below about 9 µM; inactive means the rest.

SMILES	Rev-erbA mod	PKA-R1A act	PKA-R2B act	PG9 Ab binder	PG9 binder conf	PGV04 Ab binding	Rev-erbA confirm	others
CCC[C@H]1[C@@H](NC(=O)Nc2ccc3c(c2)OCO3)CC[C@@]23CCCN2C(=O)CCC[C@@H]13	-3.7	nt	nt	nt	nt	nt	nt
CCCCSc1nc(SCC(=O)NCc2ccco2)c2c3c(sc2n1)COC(C)(CC)C3 (stereo not given)	39.6*	-13.2	-11.4	11.7*	10.5*	16.6*	28.0*
COc1ccccc1CNC(=O)C[C@H]1CC[C@H]2[C@H](COc3ccc(NS(=O)(=O)c4ccc(C)cc4)cc3C(=O)N2C)O1	-1.3	nt	nt	nt	nt	nt	nt
C[C@H]1CCCN1c1cccc2c1S(=O)(=O)N1CC[C@H](C1)O2	-2.0	nt	nt	nt	nt	nt	nt
COc1ccc(-c2c(Cc3ccccc3)nc(NC(=O)c3ccccc3)n2Cc2ccc(OC)cc2OC)cc1	3.5	nt	nt	nt	nt	nt	nt
COc1ccc(-c2c(Sc3ccccc3)c3cc(-c4ccc5c(c4)OCO5)ccc3n2C)cc1	19.9*	nt	nt	36.8*	88.1*	57.2*	-34.1	PG9 binder DR=2.87*;PGV04 binding DR=2.14*;PG126 binding DR=2.05*
Cc1ccc(-n2c(SCC(=O)NCc3ccco3)nc3sc(C)c(C)c3c2=O)cc1	67.2*	-14.0	-6.2	30.3*	28.8*	42.1*	62.8*
C[C@H](NC(=O)c1ncn2c1c(=O)[nH]c1ccc(Br)cc12)c1ccccc1	133.1*	0.3	-2.3	20.0*	42.6*	52.2*	23.9*
COc1cc(NC(=O)CCn2c(=S)[nH]c3ccccc3c2=O)cc(OC)c1OC	26.7*	-12.1	-9.9	81.3*	78.9*	81.0*	35.7*	RORg DNA counter=>40
O=C(O[C@H]1CC[C@@]23CCCN2C(=O)CCC[C@H]3C1)N1CCN(c2ccccc2)CC1	1.5	nt	nt	nt	nt	nt	nt
CCCC(=O)Nc1ccc(NC(=O)C2CC2)cn1	-0.6	-1.6	-4.8	-0.6	nt	nt	nt
COC(=O)CSc1nc(C)cc(C)c1C#N	-1.8	11.9	-2.4	-2.4	nt	nt	nt
CC(=O)c1ccc(NC(=O)C(C)n2c3ccccc3c3nc(=O)cc(C)n32)cc1 (stereo not given)	20.9*	-8.3	-0.9	9.5*	14.0*	15.2*	8.7
Cc1ccc(-n2nc3c(N4CCC(C(=O)NCCc5cccs5)CC4)nnc(C)c3c2C)cc1	29.9*	-11.6	-1.7	12.2*	25.2*	35.9*	36.0*	RORg DNA counter=>40
CN[C@@H]1C(OC2[C@H](O[C@H]3[C@H](O)[C@@H](O)[C@H](N=C(N)N)[C@@H](O)[C@@H]3N=C(N)N)O[C@H](C)[C@]2(O)CO)O[C@@H](CO)C(O)C1O (stereo not given in full)	-2.1	nt	nt	nt	nt	nt	nt
Oc1ccc(Br)cc1C1Nc2ccccc2S1 (stereo not given)	151.7*	-0.7	4.7	24.8*	20.6*	43.6*	88.6*	RORg DNA counter=>40
COc1ccc(C2C(C(=O)N3CCN(c4ccccc4C)CC3)CC(=O)N2c2ccc(OC)cc2)cc1 (stereo not given)	11.0	nt	nt	nt	nt	nt	nt
COc1ccc(C(=O)Nc2nc3ccc(S(C)(=O)=O)cc3s2)cc1OC	30.3*	-8.8	-6.1	21.8*	27.8*	40.2*	24.8*
COc1ccc(NC(=O)COC(=O)c2ccc3c(c2)OCO3)c(OC)c1	174.8*	7.6	-8.7	22.2*	33.2*	28.5*	180.2*	PG9 binder DR=>67;PGV04 binding DR=i;PG126 binding DR=i;RORg DNA counter=>40
N#Cc1c(-c2cccs2)cc(C2CC2)nc1SCC(N)=O	52.0*	0.2	10.8	8.7*	18.3*	27.5*	47.5*	RORg DNA counter=>40
Cc1ccc(C(=O)Nc2nc3ccccc3c(=O)s2)cc1	68.7*	8.2	11.1	73.2*	77.9*	89.3*	35.4*	RORg DNA counter=2.13*
Cc1cc[n+](CC[n+]2ccc(C)cc2)cc1	-2.2	-1.5	7.6	0.9	nt	nt	nt
Cc1ccc(NC(=O)Nc2nc3ccc(S(C)(=O)=O)cc3s2)cc1	19.3*	-11.5	-5.3	33.8*	31.1*	41.8*	7.7
